Laboratory results taken from PubChem BioAssay (NCATS).
Results filed as inconclusive are left out. Unless noted, calls come from the whole dose curve; as a rule, active = well fitted curve in either direction with a large enough effect (not every such curve was filed as active); inconclusive = small, poorly fitted or top-dose-only effect, or another doubt; inactive = flat fitted curve, though single readings scatter.

Test system: not listed separately
Test: Stat Signaling Pathway (AID 446);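 note: ME-180 cervical cancer cells given 40 pM IL-6 alongside compound; SIE-controlled beta-lactamase reporter measured as 460/530 nm FRET emission ratio; % is set by controls: 0 for no effect and ±100 for the full control effect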
Details: ME-180 (cervical carcinoma) SIE beta-lactamase reporter, IL-6 stimulated, 5 h; at 17.2 µM (top of the series) unless noted
Procedure, shortened: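 FRET read-out (405 nm excitation, 460/530 nm emission) of a beta-lactamase reporter under a STAT-inducible element in ME-180 cervical carcinoma cells. Cells with compound receive 40 pM IL-6 for 5 h. Values are normalised to AC90 stimulation and AC90 JAK-inhibitor controls.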

activity, negative = inhibition, inactive:
COC(=O)c1sccc1NC(=O)c1c(C)cc(=O)oc1C -6.64%, COc1nnnc2c1sc1nc(N3CCOCC3)c3c(c12)CC(C)(C)OC3 -7.42%, CC1(C)NC(=O)N(CC(O)COc2cc3ccccc3cc2C(=O)N2CCCCC2)C1=O (stereo not drawn) -3.07%, CC(C)OC(=O)c1sc2nc3c(cc2c1N)C(=O)CCC3 -1.01%, Nc1nnc(CSCc2ccc(F)cc2)s1 -2.21%, CC(C(=O)N1CCOCC1)N1C(=O)c2ccccc2C1=O (stereo not drawn) 10.1%, CN(C)CCOC(=O)Cc1ccc(Cl)cc1 -4.76%, COc1ccc(Nc2nnc(C)c3ccccc23)cc1C(N)=O -9.16%, c1coc(-c2nc3nc4ccccc4nc3n2-c2ccc3c(c2)OCCO3)c1 -8.28%, O=C(OCCN1CCOCC1)c1ccc(OCCN2CCOCC2)cc1 -3.54%, COc1cccc(C=NCCNC(=O)c2nonc2N)c1O 7.79%, C=CCNc1nc(C)nc(OC)n1 4.41%, CCC(NC(=O)NC1=NCCS1)(C(F)(F)F)C(F)(F)F 15.4%, Cc1ccc(N(CC(O)CN2CCCC2)S(=O)(=O)c2ccc(C)cc2)cc1 (stereo not drawn) 11.3%, CCOC(=O)CSc1nc(C)c(C(C)=O)cc1C#N 6.11%, O=C1CC(c2ccco2)CC(O)=C1C=NCCN1CCN(C2CC(=O)N(c3ccccc3)C2=O)CC1 (stereo not drawn) -0.0328%, CCOCc1nc(N)[nH]c(=O)c1Cc1ccc(OC(C)C)cc1 9.73%, Cn1c[n+](C)cc1/C=N/O -2.71%, CCCc1nc2n[nH]c(N)c2c2c1COC(C)(C)C2 2.38%, COc1ccc(OC)c(C2/C(=C(\O)c3ccc(OC)c(Cl)c3)C(=O)C(=O)N2CCN(C)C)c1 (stereo not drawn) -6.77%, Cc1cn2c(-c3ccncc3)nnc2s1 -2.66%, CCCOc1ccc(/C(O)=C2/C(=O)C(=O)N(CCN3CCOCC3)C2c2ccccc2)cc1 (stereo not drawn) -4.33%, CN=C1c2c(-c3ccccc3)c3cc(OC)ccc3n2CCN1C -1.77%, N#CCCSc1nc(N2CCOCC2)c2c(c1C#N)CCCC2 -12.4%, COc1ccc(/C(O)=C2/C(=O)C(=O)N(CCN3CCOCC3)C2c2ccccn2)cc1OC (stereo not drawn) -5.39%, COCCNC(=O)C(C#N)c1nc2ccccc2nc1N1CCN(Cc2ccc3c(c2)OCO3)CC1 (stereo not drawn) 4.46%, N#C/C(C(=O)N1CCCCC1)=C1\Nc2ccccc2S1 -10.3%, C=CCOc1ccc(C2/C(=C(\O)c3ccc(F)cc3)C(=O)C(=O)N2CCCN(C)C)cc1 (stereo not drawn) 17%, Cc1nn(C)cc1CNC(=O)c1ccc(Br)o1 6.82%, CC1(C)CC(=O)C(CCCN2C(=O)c3ccccc3C2=O)C(=O)C1 16.7%, Cc1cc(NC(=O)CSc2nc(-c3cccnc3)ccc2C#N)no1 -9.33%, O=C(c1ccccc1)c1cc(-c2ccccc2)on1 -7.84%, CCCCCOC(=O)Cc1c(C)nc(-c2ccccc2)[nH]c1=O 4.57%, Cc1cccc(NC(=O)c2cc(N3CCOCC3)nc3ccccc23)c1 -0.239%, COc1ccc(/C(O)=C2\C(=O)C(=O)N(CCN3CCOCC3)C2c2ccccc2OC)cc1 (stereo not drawn) -2.59%, CC(=O)NC(=O)Nc1sc(=S)n(C)c1C 1.93%, CCN(CC)S(=O)(=O)c1cccc2c(N(C)C)cccc12 19%, CCN(CC)CCN1C(=O)C(O)=C(C(=O)c2cccs2)C1c1ccccn1 (stereo not drawn) -0.0775%, CCOC(=O)C1=C(C(C)=O)C(c2cccnc2)C(C#N)=C(N)O1 (stereo not drawn) -12.3%

Biological target: Glucocorticoid receptor (Homo sapiens) (UniProt P04150)
Sequence (P04150 whole entry, looked up): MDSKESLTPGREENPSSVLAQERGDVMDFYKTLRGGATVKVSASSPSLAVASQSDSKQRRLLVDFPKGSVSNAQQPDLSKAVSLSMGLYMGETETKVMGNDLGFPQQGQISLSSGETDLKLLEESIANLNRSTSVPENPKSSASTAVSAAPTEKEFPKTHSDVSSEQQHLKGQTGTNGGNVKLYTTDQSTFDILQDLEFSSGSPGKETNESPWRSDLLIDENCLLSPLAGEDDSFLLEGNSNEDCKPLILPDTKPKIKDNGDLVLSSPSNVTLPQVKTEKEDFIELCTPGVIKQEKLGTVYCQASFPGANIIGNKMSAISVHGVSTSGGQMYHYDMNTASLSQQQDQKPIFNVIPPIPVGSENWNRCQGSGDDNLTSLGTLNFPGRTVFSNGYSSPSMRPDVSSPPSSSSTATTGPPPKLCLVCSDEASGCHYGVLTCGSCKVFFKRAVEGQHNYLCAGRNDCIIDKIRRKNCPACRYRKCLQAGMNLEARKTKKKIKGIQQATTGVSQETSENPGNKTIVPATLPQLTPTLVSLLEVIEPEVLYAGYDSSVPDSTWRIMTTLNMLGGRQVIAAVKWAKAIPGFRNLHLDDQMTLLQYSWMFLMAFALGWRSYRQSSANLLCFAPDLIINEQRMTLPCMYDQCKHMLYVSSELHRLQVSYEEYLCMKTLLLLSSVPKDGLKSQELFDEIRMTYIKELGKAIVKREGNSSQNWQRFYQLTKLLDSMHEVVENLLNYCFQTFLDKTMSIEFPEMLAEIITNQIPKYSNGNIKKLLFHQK
Test: GR-GFP Redistribution (AID 450;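 active = compounds whose dose series gives a full or clear partial fitted curve of increased nuclear translocation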; note: potency is the fitted concentration of half-maximal effect)
Details: U2OS GR-GFP nuclear translocation, laser cytometry, 2 h; series mostly up to 20.6 µM

Potency, inactive:
COC(=O)c1sccc1NC(=O)c1c(C)cc(=O)oc1C > 20.6 µM, COc1nnnc2c1sc1nc(N3CCOCC3)c3c(c12)CC(C)(C)OC3 > 20.6 µM, CC1(C)NC(=O)N(CC(O)COc2cc3ccccc3cc2C(=O)N2CCCCC2)C1=O (stereo not drawn) > 20.6 µM, CC(C)OC(=O)c1sc2nc3c(cc2c1N)C(=O)CCC3 > 20.6 µM, Nc1nnc(CSCc2ccc(F)cc2)s1 > 20.6 µM, CC(C(=O)N1CCOCC1)N1C(=O)c2ccccc2C1=O (stereo not drawn) > 20.6 µM, CN(C)CCOC(=O)Cc1ccc(Cl)cc1 > 20.6 µM, COc1ccc(Nc2nnc(C)c3ccccc23)cc1C(N)=O > 20.6 µM, c1coc(-c2nc3nc4ccccc4nc3n2-c2ccc3c(c2)OCCO3)c1 > 20.6 µM, O=C(OCCN1CCOCC1)c1ccc(OCCN2CCOCC2)cc1 > 20.6 µM, COc1cccc(C=NCCNC(=O)c2nonc2N)c1O > 20.6 µM, C=CCNc1nc(C)nc(OC)n1 > 20.6 µM, CCC(NC(=O)NC1=NCCS1)(C(F)(F)F)C(F)(F)F > 20.6 µM, Cc1ccc(N(CC(O)CN2CCCC2)S(=O)(=O)c2ccc(C)cc2)cc1 (stereo not drawn) > 20.6 µM, CCOC(=O)CSc1nc(C)c(C(C)=O)cc1C#N > 20.6 µM, O=C1CC(c2ccco2)CC(O)=C1C=NCCN1CCN(C2CC(=O)N(c3ccccc3)C2=O)CC1 (stereo not drawn) > 20.6 µM, CCOCc1nc(N)[nH]c(=O)c1Cc1ccc(OC(C)C)cc1 > 20.6 µM, Cn1c[n+](C)cc1/C=N/O > 20.6 µM, CCCc1nc2n[nH]c(N)c2c2c1COC(C)(C)C2 > 20.6 µM, COc1ccc(OC)c(C2/C(=C(\O)c3ccc(OC)c(Cl)c3)C(=O)C(=O)N2CCN(C)C)c1 (stereo not drawn) > 20.6 µM, Cc1cn2c(-c3ccncc3)nnc2s1 > 20.6 µM, CCCOc1ccc(/C(O)=C2/C(=O)C(=O)N(CCN3CCOCC3)C2c2ccccc2)cc1 (stereo not drawn) > 20.6 µM, CN=C1c2c(-c3ccccc3)c3cc(OC)ccc3n2CCN1C > 20.6 µM, N#CCCSc1nc(N2CCOCC2)c2c(c1C#N)CCCC2 > 20.6 µM, COc1ccc(/C(O)=C2/C(=O)C(=O)N(CCN3CCOCC3)C2c2ccccn2)cc1OC (stereo not drawn) > 20.6 µM, COCCNC(=O)C(C#N)c1nc2ccccc2nc1N1CCN(Cc2ccc3c(c2)OCO3)CC1 (stereo not drawn) > 20.6 µM, N#C/C(C(=O)N1CCCCC1)=C1\Nc2ccccc2S1 > 20.6 µM, C=CCOc1ccc(C2/C(=C(\O)c3ccc(F)cc3)C(=O)C(=O)N2CCCN(C)C)cc1 (stereo not drawn) > 20.6 µM, Cc1nn(C)cc1CNC(=O)c1ccc(Br)o1 > 20.6 µM, CC1(C)CC(=O)C(CCCN2C(=O)c3ccccc3C2=O)C(=O)C1 > 20.6 µM, Cc1cc(NC(=O)CSc2nc(-c3cccnc3)ccc2C#N)no1 > 20.6 µM, O=C(c1ccccc1)c1cc(-c2ccccc2)on1 > 20.6 µM, CCCCCOC(=O)Cc1c(C)nc(-c2ccccc2)[nH]c1=O > 20.6 µM, Cc1cccc(NC(=O)c2cc(N3CCOCC3)nc3ccccc23)c1 > 20.6 µM, COc1ccc(/C(O)=C2\C(=O)C(=O)N(CCN3CCOCC3)C2c2ccccc2OC)cc1 (stereo not drawn) > 20.6 µM, CC(=O)NC(=O)Nc1sc(=S)n(C)c1C > 20.6 µM, CCN(CC)S(=O)(=O)c1cccc2c(N(C)C)cccc12 > 20.6 µM, CCN(CC)CCN1C(=O)C(O)=C(C(=O)c2cccs2)C1c1ccccn1 (stereo not drawn) > 20.6 µM, CCOC(=O)C1=C(C(C)=O)C(c2cccnc2)C(C#N)=C(N)O1 (stereo not drawn) > 20.6 µM
